# Columns and labels:
# Experiment in all cases: PBM binding z-score (relative to random genomic background probes); higher = stronger binding; sequences stand for … in GC…GCGATTGACAGCGTAGAATGAAGG
# [1] = test system: PPARg:RXRa DBDmut IVT, anti-RXR (DBD mutation: RXRa K156A/R161A, NR concentration 270 nM, RXRa partner concentration 90 nM)
# Procedure, shortened: (§1)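 Custom Agilent 4×180K protein-binding microarrays carried double-stranded probes. Their 34-nt variable regions held direct-repeat seeds, single-nucleotide variants, half-site ablations and random human genomic background sequences. Arrays were incubated 1 h with ligand-free nuclear receptor dimers in PBS pH 7.4, 2% milk, 0.02% Triton X-100, 1 mM DTT, 0.2 mg/mL BSA and 0.4 mg/ml salmon testes DNA. Antibodies against each partner (one per run) detected binding, and scanned fluorescence was regression-normalized. Binding z-scores use random background probes as reference.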
# [2] = test system: PPARg:RXRa IVT, anti-PPARg (NR concentration 270 nM, RXRa partner concentration 90 nM)
# Procedure, shortened: as §1
# [3] = test system: PPARg DBDmut:RXRa IVT, anti-PPARg (DBD mutation: PPARg1 K132A/R137A, NR concentration 270 nM, RXRa partner concentration 90 nM)
# Procedure, shortened: as §1
# [4] = test system: PPARg DBDmut IVT, anti-PPARg (DBD mutation: PPARg1 K132A/R137A, NR concentration 270 nM)
# Procedure, shortened: as §1
# [5] = test system: PPARg homodimer (NR concentration 180 nM)
# Procedure, shortened: as §1
# [6] = test system: PXR:RXRa (NR concentration 270 nM, RXRa partner concentration 90 nM)
# Procedure, shortened: as §1
# [7] = test system: PXR homodimer (NR concentration 270 nM)
# Procedure, shortened: as §1
# [8] = test system: RARa:RXR (NR concentration 270 nM, RXRa partner concentration 90 nM)
# Procedure, shortened: as §1
# [9] = test system: RARa homodimer (NR concentration 270 nM)
# Procedure, shortened: as §1
# [10] = test system: RARb:RXRa (NR concentration 270 nM, RXRa partner concentration 90 nM)
# Procedure, shortened: as §1
Sequence,PBM binding z-score [1],PBM binding z-score [2],PBM binding z-score [3],PBM binding z-score [4],PBM binding z-score [5],PBM binding z-score [6],PBM binding z-score [7],PBM binding z-score [8],PBM binding z-score [9],PBM binding z-score [10]
ATTTCTAGGTAAAAGTTCAGTGAATCCCGAGGAT,4.32,5.47,1.89,3.02,2.19,2.38,2.31,2.04,1.29,2.81
AGAATGAGGTTATTAAGATCTGGGAATTGCGGTC,3.21,1.94,0.564,0.21,0.467,1.16,0.379,1.66,-0.145,1.29
CGTCCAAGGTTAATGCTAGGTCAGTGAAAGCATT,1.24,1.56,0.173,-0.333,1.1,1.81,0.209,2.86,-0.141,2.83
AGAACGAGGGCACGCTGAGTTGATATCAGAGTAG,4.16,3.89,0.683,-0.135,0.168,1.44,0.106,0.865,-0.122,2.5
CGAATTAGGTCAGAACAGGACAGTGAAGGATGAT,7.02,7.15,2.8,1.42,1.73,1.09,0.149,1.31,1.19,3.29
AGAATGAGGTTACCAAGGATCAGGGAAACGCTTG,3.39,3.37,1.28,0.207,0.544,1.28,0.0221,2.01,-0.233,2.04
TTACCAAGGTGAAGGACGTTGATCCCTCTGTAGA,1.55,2.11,0.655,-0.0196,0.106,0.213,-0.502,0.474,-0.478,1.26
ACAGACAGGTGATTAAGGTAACTCAGGCTATCAT,0.239,0.557,0.291,-0.545,0.126,0.164,0.294,1.23,0.587,0.35
TCTAGTTGCTCACGGAGGTCACACACGACGGGTA,1.58,2.24,0.833,0.565,2.53,4,0.832,4.2,0.559,3.25
TCTAATAGTTGAAGGGCAACCGACGAGTCCGTTT,2.21,0.129,1.32,0.0205,0.705,0.839,0.503,0.712,-0.387,1.53
TGAATGAGGTTATAAGAACAGGGAACGTTGCAAA,0.968,1.75,0.842,0.453,0.709,0.563,-0.0582,1.32,-0.0801,1.11
TCGTATAGGTAAACAGGTGAAAGTCCGTAAGTTA,2.73,2.33,0.663,0.619,1.46,0.831,0.735,1.22,1.47,0.797
